From PubChem
CYP2C19 activ = human CYP2C19 activators, primary screen, biochemical, luminescence. Cytochrome P450 2C19 (Homo sapiens), P33261. recombinant CYP2C19, luciferin-H EGE luminescence; active compounds read high; 0 = fully inhibited enzyme, 1 = untreated enzyme. activation factor at 5 µM. 96,000 tested, under 10 active;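 active means activation factor of at least 2 at 5 µM in the primary screen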
CYP2C19 inh = blockers of cytochrome P450 2C19 activity – biochemical, luminescence, ADME assay, primary screen. P33261. CYP2C19 Supersomes, luciferin-H EGE luminescence, 30 min. inhibition, % at 5 µM. hit rate 21% among 96,000. AID 778, 2007;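 active means CYP2C19 inhibition above a set limit at 5 µM in the primary screen, cut at about 50% in these data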
CYP2C9 act = human CYP2C9 activators, primary screen, biochemical, luminescence; Cytochrome P450 2C9 (Homo sapiens), P11712; recombinant CYP2C9, luciferin-H conversion; active compounds read high; factor 1 = untreated enzyme, 0 = blocked; activation factor at 5 µM; hit rate 1.4% among 96,000;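 active means activation factor of 2 or more for CYP2C9 at a 5 µM dose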
DAT uptake mod = changed hDAT dopamine uptake under cocaine IC80, either direction, primary screen, cocaine antagonist project, cell-based, LLC-PK1 hDAT, [14C]-dopamine uptake, MLSMR | Sodium-dependent dopamine transporter (Homo sapiens), Q01959 | LLC-PK1 hDAT cells, [14C]-dopamine uptake with cocaine IC80; actives deviate in either direction | B-score at 10 µM | hit rate 1.3% among 110,000;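 active means Z score or B-score, a plate-position-corrected score, falls beyond the plate's 99.7% confidence bounds, in either direction; inactive means both scores lie inside the 99.7% bounds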
Target sequence (Q01959 whole entry, looked up): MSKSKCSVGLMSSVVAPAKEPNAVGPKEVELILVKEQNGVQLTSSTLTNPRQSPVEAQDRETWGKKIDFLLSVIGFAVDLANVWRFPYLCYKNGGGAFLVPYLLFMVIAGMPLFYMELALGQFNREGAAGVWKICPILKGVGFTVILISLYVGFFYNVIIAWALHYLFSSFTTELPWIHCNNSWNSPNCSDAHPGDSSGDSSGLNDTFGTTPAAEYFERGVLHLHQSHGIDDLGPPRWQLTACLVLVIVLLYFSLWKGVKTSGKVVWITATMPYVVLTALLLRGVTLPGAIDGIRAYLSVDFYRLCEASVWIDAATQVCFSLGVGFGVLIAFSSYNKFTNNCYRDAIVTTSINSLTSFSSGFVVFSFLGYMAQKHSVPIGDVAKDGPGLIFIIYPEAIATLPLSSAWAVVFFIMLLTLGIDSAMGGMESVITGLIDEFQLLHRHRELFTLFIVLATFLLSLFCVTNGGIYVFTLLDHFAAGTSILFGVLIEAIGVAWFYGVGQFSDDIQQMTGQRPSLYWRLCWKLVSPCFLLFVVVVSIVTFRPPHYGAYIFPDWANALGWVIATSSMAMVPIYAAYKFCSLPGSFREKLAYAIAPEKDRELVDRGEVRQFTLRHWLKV
CYP2C9 inh = blockers of cytochrome P450 2C9 activity – biochemical, luminescence, ADME assay, primary screen; hit rate 20% among 96,000; AID 777, 2007; inhibition, % at 5 µM; P11712; CYP2C9 Supersomes, luciferin-H conversion;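 active means blocking of liver enzyme CYP2C9 beyond about 50% at 5 µM, limit read from the data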
D1 mod = D1 CRE-luciferase signal change, two-sided – cell-based, HEK293 D1, dopamine EC30, D1 allosteric modulator project, primary screen. D(1A) dopamine receptor (Homo sapiens), P21728. dopamine EC30 potentiation; actives deviate in either direction. B-score at 10 µM. hit rate 5.9% among 58,000;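 active means luminescence count or its row- and column-corrected plate score outside the 99.7% band of the plate's sample wells, on either side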
Hits are given with their value; i = inactive; nt = no result given. This is a sample that favours compounds with a hit; in the whole collection about 28% have one here.

SMILES	CYP2C19 activ	CYP2C19 inh	CYP2C9 act	DAT uptake mod	CYP2C9 inh	D1 mod
COc1ccc(OC)c(-n2c(-c3cccc(O)c3)n[nH]c2=S)c1	i	i	i	i	i	i
CCOc1cc(NC(=O)C2CC2)c(OCC)cc1NC(=O)c1ccccn1	i	i	i	i	i	i
COC(=O)c1sccc1NC(=O)c1cc(-c2ccc(C)cc2C)nc2ccccc12	i	i	i	i	59	nt
c1ccc(-c2nnc(-c3ccccn3)nn2)nc1	nt	nt	nt	nt	nt	-5.5
Cc1cccc(NC(=O)CSc2nc(-c3ccccc3)c(C#N)c(=O)[nH]2)c1C	i	i	i	nt	93	nt
O=c1[nH]n(-c2cccc3cccnc23)c(=O)c2ccccc12	i	i	i	i	i	i
Cc1cc(NC(=O)CSc2nc(-c3ccccc3)c(C#N)c(=O)[nH]2)no1	i	i	i	i	70	i
O=C(NCc1ccncc1)Nc1ccccc1	i	53.7	i	i	i	nt
Cc1cc(O)cc(O)c1-c1onc(C(F)(F)F)c1-c1cscn1	i	79.8	i	i	i	i
Cc1ccccc1Oc1ncccc1C(=O)/C(C#N)=C/N(C)C	i	i	i	i	i	nt
COC(=O)C1=C(O)/C(=C\c2ccc(CNC(=O)C(=O)Nc3ccc(C)cc3)o2)N=C1C	i	59	i	i	88	nt
Cc1ccnc(NC(=O)CCC(=O)N(CC(=O)NC2CCCCC2)CC2CCCO2)c1 (configuration not stated)	i	i	i	i	i	i
CC(C(=O)NC1CCCC1)N(Cc1ccc2c(c1)OCO2)C(=O)c1snc(C(N)=O)c1N (configuration not stated)	i	99	i	i	82	i
CCOc1ccc(NC(=O)c2ccc3snnc3c2)cc1	nt	nt	nt	i	nt	nt
CC(NC(=O)C(CC(=O)OC(C)(C)C)NC(=O)OC(C)(C)C)C(N)=O (configuration not stated)	i	i	i	i	i	i
CCOc1cc(CNc2ccc3c(c2)OCCO3)cc(Br)c1OC	i	94	i	i	84	nt
CCOc1cc(S(=O)(=O)NCc2ccc3c(c2)OCO3)c(C)cc1C	i	86	i	i	91	i
Cc1cc(C)n(C(C)n2nc(C)cc2C)n1	i	i	i	i	i	i
O=C(NCc1nc2ccccc2[nH]1)C1=C[C@@H](c2ccc(C(F)(F)F)cc2)C[C@@H](OCCCCO)O1	nt	nt	nt	i	nt	nt
CCCS(=O)(=O)N1CCN(Cc2ccncc2)CC1	i	i	i	i	i	i
CC(=O)NS(=O)(=O)c1ccc(NC(=O)C(Sc2ccccc2)c2ccccc2)cc1 (configuration not stated)	i	i	i	i	i	nt
Cn1c(-n2c(-c3ccco3)nc3ccccc3c2=O)nc2ccccc21	i	i	i	i	i	i
C=CCOC(=O)C1C(=O)CC(C)(O)C(C(=O)OCC=C)C1c1ccc(OC)cc1 (configuration not stated)	i	52	i	i	i	i
COc1ccccc1N(C(C)=O)C1SC(=O)N(c2ccccc2)C1=O (configuration not stated)	i	54	i	i	i	i
CC1CC(C)CN(C(=O)CN2CCN(Cc3ccc(Cl)cc3)C2=O)C1 (configuration not stated)	i	i	i	i	i	nt
SMILES	CYP2C19 activ	CYP2C19 inh	CYP2C9 act	DAT uptake mod	CYP2C9 inh	D1 mod
CCOC(=O)c1cnc2c(C(=O)OC)cccc2c1NCc1ccco1	i	i	i	i	54	i
Nc1cccnc1Sc1cc(Cl)cc(Cl)c1	i	i	i	i	i	nt
CCOc1ccc(NS(=O)(=O)c2ccc3c(c2)CCN3C(=O)CCC(=O)O)cc1	i	i	i	i	i	i
CN1C(=O)c2cccc(NC(=O)Cc3ccccc3)c2C1=O	i	i	i	i	57.7	i
COc1ccc(S(=O)(=O)N2CCC(C(N)=O)CC2)cc1	nt	nt	nt	i	nt	i
CC(=O)c1cccc(S(=O)(=O)N(CCCO)Cc2cc3ccc(C)cc3[nH]c2=O)c1	i	i	i	i	70.9	i
COc1ccc(OC)c(Nc2cc(-c3ccccc3)nc(N)n2)c1	i	79.7	i	i	78.7	i
CCc1ccccc1OCCCCN1CCCC1	i	i	i	i	i	-3.1
O=C(COc1ccccc1)NC(Cc1c[nH]c2ccccc12)C(=O)O (configuration not stated)	i	i	i	i	i	i
OCCn1c(-c2ccc3c(c2)OCO3)csc1=Nc1ccccc1	i	96.1	i	i	86.6	-3.38
CCn1c(=NC(=O)CSCC(=O)Nc2nccs2)sc2ccccc21	i	92.4	i	i	83.7	i
COc1ccc(CCN2C(=O)C3C4C=CC(C3C2=O)C2C(=O)N(CCc3ccc(OC)c(OC)c3)C(=O)C42)cc1OC (configuration not stated)	i	i	i	i	i	nt
CCOC(=O)C1CCN(C(=O)C2CCN(S(=O)(=O)c3cccc4cccnc34)CC2)CC1	i	i	2.3	i	i	nt
CCn1c2ccccc2c2cc(NS(=O)(=O)c3ccccc3C)ccc21	i	66	i	i	81	nt
Cc1ccc(C(=O)c2c(C)oc3c2C(=O)C(=O)c2ccccc2-3)cc1	i	62.8	i	i	56.3	nt
COc1ccc(S(=O)(=O)Cc2ccc(C(=O)N3CCC(C(N)=O)CC3)o2)cc1	i	i	i	i	i	i
CCCCC(C)n1[nH]c(=O)cc1N (configuration not stated)	i	i	i	i	i	nt
COc1ccc(OC)c(C2CC(=O)c3c([nH]c(C(=O)OCC4CCCO4)c3C)C2)c1 (configuration not stated)	i	i	i	i	66	i
Cn1c(=O)oc2cc(S(=O)(=O)NCCC(=O)NCCc3ccc(Cl)cc3)ccc21	i	i	i	i	i	nt
CN1CCN(S(=O)(=O)c2ccc(Sc3nc4ccccc4[nH]3)c3nsnc23)CC1	i	i	i	i	i	i
O=C(NCCNc1ccc([N+](=O)[O-])cc1)c1ccccc1Br	i	i	i	i	i	nt
O=C(NCCCn1ccnc1)c1ccncc1	i	i	i	i	57	i
O=C(Nc1ccccc1F)c1ccc(S(=O)(=O)NCC2CCCO2)cc1 (configuration not stated)	i	i	i	i	i	i
CCCCN(CC)C(=O)c1cccc(Cl)c1	i	71	i	i	i	i
O=C(NCCNC(=O)c1cc(OCC(F)(F)F)ccc1OCC(F)(F)F)Nc1cccc(C(F)(F)F)c1	i	i	i	i	66.8	nt
SMILES	CYP2C19 activ	CYP2C19 inh	CYP2C9 act	DAT uptake mod	CYP2C9 inh	D1 mod
COc1ccc(C(=O)COC(=O)c2ccc(OC)c(OC)c2)cc1OC	i	i	i	i	i	i
CCOC(=O)c1cnn(CCOC(=O)Cc2cccs2)c1NC(=O)Cc1cccs1	i	88	i	i	89	nt
COc1ccc2[nH]c(=O)c(CNc3cccc(C)c3)cc2c1	i	82.4	i	i	i	nt
CCOC(=O)c1ccc(NC(=O)CC2COc3ccccc3O2)cc1 (configuration not stated)	i	i	i	i	63	i
COc1ccc(CC(=O)OCC(=O)Nc2ncc(Cl)cc2Cl)cc1OC	i	51.4	i	i	i	nt
C=CCOc1ccc(C2C(C(=O)c3ccco3)=C(O)C(=O)N2Cc2cccnc2)cc1 (configuration not stated)	i	i	i	i	i	i
CCCc1ccc(-c2cc(C(=O)NN3CCOCC3)c3ccccc3n2)cc1	i	i	i	i	87	nt
